For the experiment, the system named is MILI (PIWIL2) piRISC loaded with L1MC piRNA (26 nt). The experiment can be described thus: pre-steady-state target cleavage rate (min^-1); guide: L1MC piRNA 5'p-UAACUAAAUACUAUGCAAGCUGUAGG; MIWI and MILI are mouse PIWI proteins and EfPiwi is from a freshwater sponge; tags in brackets are library labels; higher = faster piRNA-guided slicing of the target. In outline:
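In HEPES–potassium acetate buffer at 33 °C, […] transcribed, DNA-blocked target RNA library was mixed with 1 nM active affinity-purified piRISC carrying one synthetic guide, with or without 500 nM GTSF1 partner protein, for 0–8 or 0–960 min. Uncleaved targets were sequenced and normalised to depth and to weakly complementary targets; three trials were pooled and k3 was capped at 0.0001 min^-1. The pre-steady-state cleavage rate followed from a burst-and-steady-state fit.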

Setting [1] is: auxiliary factor: 500 nM mouse GTSF1.
Setting [2] is: auxiliary factor: none (no GTSF1).

± gives the standard deviation.
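Also: 1 nM active piRISC with 0.1 nM target library at 33 °C single turnover.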

With UCCUGCUACAGCUUGCAUUGUAUAUAGUUA, the “pre-steady-state target cleavage rate” value turned out to be 0.194 ± 0.028 under setting [1] and 0.00483 ± 0.0018 under setting [2].

Take UCCUGGAUGUCCUUGCAUAGUAAUAAGUUA: the “pre-steady-state target cleavage rate” value is 0.0367 ± 0.013 under setting [1] and 0.00284 ± 0.0025 under setting [2].

Turning to UCCUGGAUGUCGUUGCAUAGUAUUUCAGUUA, the “pre-steady-state target cleavage rate” value under setting [1] was 0.0621 ± 0.017 and the “pre-steady-state target cleavage rate” value under setting [2] is 0.00397 ± 0.0033.

For the sequence UCCUGGAUGUCGAUGCUUAGUAUUUAGUUA, the “pre-steady-state target cleavage rate” value runs as follows: under setting [1], 0.019 ± 0.0053; under setting [2], 0.00602 ± 0.0019.

As for UCCUGGAUGUCGUUGCAUAGUAUUCUAGUUA, the “pre-steady-state target cleavage rate” value is, setting by setting: under setting [1], 0.18 ± 0.045; under setting [2], 0.00434 ± 0.0027.

In the case of UCCUGGAUGUCCUUGCAAAGUAUUAAGUUA, the “pre-steady-state target cleavage rate” value was 0.0398 ± 0.0098 under setting [1] and 0.00691 ± 0.0023 under setting [2].

Consider UCCUGGUACAGCUUGGCAUAGUAUUUAGUUA, for which the “pre-steady-state target cleavage rate” value reads like this: under setting [1], 0.4 ± 0.093; under setting [2], 0.00473 ± 0.0036.

Consider UCCUGGAUGAGCUUGCAAAGUAUUUAGUAA, for which the “pre-steady-state target cleavage rate” value runs as follows: under setting [1], 0.085 ± 0.015; under setting [2], 0.00635 ± 0.0025.

As to UCCUGGAUGUGCAUGCAUAGUAUAUAGUUA, the “pre-steady-state target cleavage rate” value under setting [1] is 0.19 ± 0.029 and the “pre-steady-state target cleavage rate” value under setting [2] stood at 0.00367 ± 0.0031.

As to UCCUGGUACAGCUUGCAUUGAAUUUAGUUA, the “pre-steady-state target cleavage rate” value reads like this: under setting [1], 0.047 ± 0.015; under setting [2], 0.00399 ± 0.0037.

On to UCCUGGUACAGCUUGCUAUGUAUUUAGUUA, for which the “pre-steady-state target cleavage rate” value under setting [1] was 0.0246 ± 0.0085 and the “pre-steady-state target cleavage rate” value under setting [2] was determined as 0.00465 ± 0.0027.

Take UCCUGCUAGAGCUUGCAUUGUAUUUAGUUA: the “pre-steady-state target cleavage rate” value is, setting by setting: under setting [1], 0.219 ± 0.018; under setting [2], 0.0097 ± 0.0023.

As for UCCUGCUACAACUUGCAUAGUAUUUAGUUA, the “pre-steady-state target cleavage rate” value reads like this: under setting [1], 0.247 ± 0.023; under setting [2], 0.00739 ± 0.0024.

Consider UCCUGGAUCAGCUUGCAUACUAAUUAGUUA, for which the “pre-steady-state target cleavage rate” value under setting [1] was 0.0215 ± 0.0055 and the “pre-steady-state target cleavage rate” value under setting [2] came out at 0.00367 ± 0.0023.

For the sequence UCCUGGAUGAGCUUGCUUACUAUUUAGUUA, the “pre-steady-state target cleavage rate” value stood at 0.0357 ± 0.0051 under setting [1] and 0.00365 ± 0.0025 under setting [2].

Take UCCUGGUACAGCUUGCUUUGUAUUUAGUUA: the “pre-steady-state target cleavage rate” value was 0.123 ± 0.017 under setting [1] and 0.0068 ± 0.0025 under setting [2].

As for UCCUGGAUGUCCUAGCAUAGUAAUUAGUUA, the “pre-steady-state target cleavage rate” value reads like this: under setting [1], 0.0282 ± 0.01; under setting [2], 0.00305 ± 0.0025.

In the case of UCCUGGUACAGCUUGCAUAGUAAAAAGUUA, the “pre-steady-state target cleavage rate” value is, setting by setting: under setting [1], 0.104 ± 0.024; under setting [2], 0.00471 ± 0.003.

As for UCCUGGAUCAGGAAGCAUAGUAUUUAGUAA, the “pre-steady-state target cleavage rate” value is 0.0716 ± 0.014 under setting [1] and 0.00297 ± 0.0022 under setting [2].

Regarding UCCUGGUACAGCUUGCAUAGUUUUUAGUUA, the “pre-steady-state target cleavage rate” value is, setting by setting: under setting [1], 0.0505 ± 0.013; under setting [2], 0.00579 ± 0.0038.

Take UCCUCCUACAGCUUGCAUAGUAUAUUAGUUA: the “pre-steady-state target cleavage rate” value reads like this: under setting [1], 0.282 ± 0.019; under setting [2], 0.00588 ± 0.0024.

For UCCUGGAUGUCGUUGCAUAGUACUUUAGUUA, the “pre-steady-state target cleavage rate” value was 0.0156 ± 0.0059 under setting [1] and 0.00645 ± 0.0028 under setting [2].

With UCCUGGAUGUCGAUGCAUAGUCUUUAGUUA, the “pre-steady-state target cleavage rate” value was 0.0205 ± 0.0056 under setting [1] and 0.00627 ± 0.002 under setting [2].

Take UCCUGGAUCAGCUUGCUUAGUAUUUUGUUA: the “pre-steady-state target cleavage rate” value amounted to 0.16 ± 0.015 under setting [1] and 0.00583 ± 0.0022 under setting [2].

Regarding UCCUGCUACACCUUGCAAAGUAUUUAGUUA, the “pre-steady-state target cleavage rate” value is, setting by setting: under setting [1], 0.106 ± 0.0086; under setting [2], 0.00675 ± 0.0025.

On to UCCUGGAUGUGCUUGGUUAGUAUUUAGUAA, for which the “pre-steady-state target cleavage rate” value was determined as 0.149 ± 0.026 under setting [1] and 0.0127 ± 0.003 under setting [2].

On to UCCUGGAUGUCGUUGCAUAGUAUCUUAGUUA, for which the “pre-steady-state target cleavage rate” value under setting [1] was 0.0991 ± 0.021 and the “pre-steady-state target cleavage rate” value under setting [2] came out at 0.00848 ± 0.0026.

For the sequence UCCUGGAUGUGCUAGCAUAGUAAUUAGUUA, the “pre-steady-state target cleavage rate” value under setting [1] amounted to 0.0614 ± 0.011 and the “pre-steady-state target cleavage rate” value under setting [2] turned out to be 0.00598 ± 0.0021.

For the sequence UCCUGCUACUGCUUGCAUAGUAUUAAGUUA, the “pre-steady-state target cleavage rate” value is, setting by setting: under setting [1], 0.151 ± 0.02; under setting [2], 0.00322 ± 0.0028.

As for UCCUCCAACAGCUUGCAUACUAUUUAGUUA, the “pre-steady-state target cleavage rate” value runs as follows: under setting [1], 0.0905 ± 0.012; under setting [2], 0.00321 ± 0.0025.

Regarding UCCUGGAUGUCGAUGCAUAGUAUAUAGUUA, the “pre-steady-state target cleavage rate” value is, setting by setting: under setting [1], 0.143 ± 0.028; under setting [2], 0.00598 ± 0.0024.

Regarding UCCUGGUACAGCUUCCAAAGUAUUUAGUUA, the “pre-steady-state target cleavage rate” value was determined as 0.138 ± 0.028 under setting [1] and 0.00693 ± 0.0027 under setting [2].

Turning to UCCUGGAUGUCGAUGCAUAGUAUAUUAGUUA, the “pre-steady-state target cleavage rate” value by setting is: under setting [1], 0.0713 ± 0.015; under setting [2], 0.00716 ± 0.0023.

Turning to UCCUGGAUGAGCUUUCAUAGUAUUUAGUUA, the “pre-steady-state target cleavage rate” value runs as follows: under setting [1], 0.15 ± 0.018; under setting [2], 0.00493 ± 0.0026.

As for UCCUGGAUGUCCUUCAUAGUAUUUAGUUA, the “pre-steady-state target cleavage rate” value under setting [1] was found to be 0.0147 ± 0.004 and the “pre-steady-state target cleavage rate” value under setting [2] is 0.00296 ± 0.0021.

For UCCUGGAACAGGUAGCAUAGUAUUUAGUUA, the “pre-steady-state target cleavage rate” value by setting is: under setting [1], 0.209 ± 0.016; under setting [2], 0.00531 ± 0.0016.

On to UCCUGGAUGAGCUUGCUUAGUAUUUUGUUA, for which the “pre-steady-state target cleavage rate” value was found to be 0.138 ± 0.021 under setting [1] and 0.00587 ± 0.0022 under setting [2].

UCCUGGAUGUCCUUGCAUAGUUUUAAGUUA: the “pre-steady-state target cleavage rate” value runs as follows: under setting [1], 0.0115 ± 0.0059; under setting [2], 0.00312 ± 0.0026.

UCCUCCUUCAGCUUGCUUAGUAUUUAGUUA: the “pre-steady-state target cleavage rate” value stood at 0.286 ± 0.015 under setting [1] and 0.00762 ± 0.002 under setting [2].

As for UCCUGCUACAGCAAGCAUAGUAUUUAGUAA, the “pre-steady-state target cleavage rate” value is, setting by setting: under setting [1], 0.281 ± 0.026; under setting [2], 0.00383 ± 0.0032.

Consider UCCUGGAUGUCGAUGCAUAGUAUUAAGUUA, for which the “pre-steady-state target cleavage rate” value reads like this: under setting [1], 0.122 ± 0.017; under setting [2], 0.0035 ± 0.0025.

On to UCCUGGAACAGCAUGCAUAGUAUUAAGUUA, for which the “pre-steady-state target cleavage rate” value was determined as 0.219 ± 0.027 under setting [1] and 0.00548 ± 0.0019 under setting [2].

Consider UCCUGGAUGAGCUUGGAUAGUAUUUAGUAA, for which the “pre-steady-state target cleavage rate” value is 0.178 ± 0.027 under setting [1] and 0.00491 ± 0.0023 under setting [2].

On to UCCUGGAUCAGCUUGCUUAGUAUAUAGUUA, for which the “pre-steady-state target cleavage rate” value came out at 0.234 ± 0.014 under setting [1] and 0.00803 ± 0.0031 under setting [2].

UCCUGGAUGUCCUUGCAAAGUAUUUAGUAA: the “pre-steady-state target cleavage rate” value reads like this: under setting [1], 0.0311 ± 0.0099; under setting [2], 0.00418 ± 0.0019.

Regarding UCCUCCUACAGGAAGCAUAGUAUUUAGUUA, the “pre-steady-state target cleavage rate” value worked out at 0.292 ± 0.011 under setting [1] and 0.00603 ± 0.0024 under setting [2].

As to UCCUGGAUGUCGAUGCAUAGUAAUUAGUUA, the “pre-steady-state target cleavage rate” value under setting [1] was determined as 0.0524 ± 0.011 and the “pre-steady-state target cleavage rate” value under setting [2] turned out to be 0.00499 ± 0.0021.

For UCCUGGAUCAGCUUGCAUAGUAUUAACUUA, the “pre-steady-state target cleavage rate” value by setting is: under setting [1], 0.0348 ± 0.011; under setting [2], 0.00289 ± 0.0028.

As to UCCUGGUUCAGCAUGCAUAGUAUUUAGUUA, the “pre-steady-state target cleavage rate” value runs as follows: under setting [1], 0.199 ± 0.026; under setting [2], 0.0092 ± 0.0032.

Take UCCUGGAUGUCGAAGGCAUAGUAUUUAGUUA: the “pre-steady-state target cleavage rate” value by setting is: under setting [1], 0.0371 ± 0.0065; under setting [2], 0.00443 ± 0.0024.

As to UCCUGGAUGUCGAAGCAUAGUAUUUGGUUA, the “pre-steady-state target cleavage rate” value was determined as 0.0178 ± 0.0055 under setting [1] and 0.00505 ± 0.0019 under setting [2].

In the case of UCCUGGAUGUGCUUGCUUAGUAUUUAGUUA, the “pre-steady-state target cleavage rate” value was determined as 0.094 ± 0.013 under setting [1] and 0.0114 ± 0.0031 under setting [2].

Regarding UCCUGGAUCAGCUUGCAAAGUAAUUAGUUA, the “pre-steady-state target cleavage rate” value worked out at 0.0974 ± 0.011 under setting [1] and 0.00502 ± 0.0023 under setting [2].

Take UCCUCCUACAGCUUGCAUAGUAUUCUAGUUA: the “pre-steady-state target cleavage rate” value under setting [1] stood at 0.316 ± 0.039 and the “pre-steady-state target cleavage rate” value under setting [2] came to 0.00537 ± 0.0026.

For the sequence UCCUGGAACAGCUUGCAUAGUAUGUUAGUUA, the “pre-steady-state target cleavage rate” value under setting [1] was 0.243 ± 0.046 and the “pre-steady-state target cleavage rate” value under setting [2] stood at 0.0048 ± 0.0027.

For UCCUGGAUGAGCUAGCUUAGUAUUUAGUUA, the “pre-steady-state target cleavage rate” value runs as follows: under setting [1], 0.13 ± 0.012; under setting [2], 0.00773 ± 0.0023.

As to UCCUGGUACAGCUUCGUUAGUAUUUAGUUA, the “pre-steady-state target cleavage rate” value by setting is: under setting [1], 0.128 ± 0.013; under setting [2], 0.00406 ± 0.0022.

Turning to UCCUGGAUGUCCUUGGAUAGUAUUUUGUUA, the “pre-steady-state target cleavage rate” value came out at 0.139 ± 0.031 under setting [1] and 0.00318 ± 0.0024 under setting [2].

UCCUGGAUGUGCAUGCAUAGUAUUUAGUAA: the “pre-steady-state target cleavage rate” value is 0.121 ± 0.017 under setting [1] and 0.00467 ± 0.0026 under setting [2].

As to UCCUGGUACAGCUUGGUUAGUAUUUAGUAA, the “pre-steady-state target cleavage rate” value is 0.159 ± 0.038 under setting [1] and 0.01 ± 0.0031 under setting [2].

These data come from the supplement of paper PMC10338343.
